The supplement of paper PMC10849652
Of roughly 8,800 targets only a part is listed; those with a hit were picked by preference. About 0.5% of all pairs of compound and target were hits.

Assays:
Assay in all cases: log2 fold change, soluble protein after heating vs DMSO (PISA); higher = thermal stabilisation; K562 lysate, 10 uM; active = over 0.2 and 3.5 SD of the protein, either way, in both replicates (recomputed)
alvocidib = compound: CN1CC[C@H](c2c(O)cc(O)c3c(=O)cc(-c4ccccc4Cl)oc23)[C@H](O)C1 [alvocidib]
How it was run: (§1)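 Quantification was by TMTpro 16plex LC-MS/MS with equalised channel sums, applied to the supernatant after 21,000xg for 90 min. Samples were crude K562 extract at 1 mg/mL protein in PBS pH 7.4 with 1 mM MgCl2, treated with 10 μM compound for 30 min, heated for 3 min across 48°C-58°C, pooled and brought to 0.5% NP-40 at 4°C. Values are log-two fold changes in thermal stability relative to solvent controls, from duplicates.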

Tubastatin A = compound: CN1CCc2c(c3ccccc3n2Cc2ccc(C(=O)NO)cc2)C1 [Tubastatin A]
How it was run: as §1

[1] = compound: CNC(=O)C1=CC=CC=C1NC2=NC(=NC=C2Cl)NC3=C(C=C(C=C3)N4CCOCC4)OC
How it was run: as §1

defactinib = compound: CNC(=O)c1ccc(Nc2ncc(C(F)(F)F)c(NCc3nccnc3N(C)S(C)(=O)=O)n2)cc1 [defactinib]
How it was run: as §1

[2] = compound: CNc1nc(-c2ccc3c(N)n[nH]c3c2)cc(N2C[C@@H](C(=O)NC3CCCCC3)CC[C@H]2C)n1
How it was run: as §1

encorafenib = compound: COC(=O)N[C@@H](C)CNc1nccc(-c2cn(C(C)C)nc2-c2cc(Cl)cc(NS(C)(=O)=O)c2F)n1 [encorafenib]
How it was run: as §1

[3] = compound: COC(=O)[C@H](CCSC)NC(=O)C1=C(C=C(C=C1)NC[C@H](CS)N)C2=CC=CC=C2
How it was run: as §1

alisertib = compound: COc1cc(Nc2ncc3c(n2)-c2ccc(Cl)cc2C(c2c(F)cccc2OC)=NC3)ccc1C(=O)O [alisertib]
How it was run: as §1

[4] = compound: COc1cc2nc(-c3cc(F)ccc3O)nc(N[C@@H]3CNC[C@H]3C(C)(C)O)c2cc1OC
How it was run: as §1

gefitinib = compound: COc1cc2ncnc(Nc3ccc(F)c(Cl)c3)c2cc1OCCCN1CCOCC1 [gefitinib]
How it was run: as §1

Measured: log2 fold change

LPIN1 isoform 7 (UniProt Q14693)
Chain of UniProt Q14693 (Q14693 whole entry, looked up): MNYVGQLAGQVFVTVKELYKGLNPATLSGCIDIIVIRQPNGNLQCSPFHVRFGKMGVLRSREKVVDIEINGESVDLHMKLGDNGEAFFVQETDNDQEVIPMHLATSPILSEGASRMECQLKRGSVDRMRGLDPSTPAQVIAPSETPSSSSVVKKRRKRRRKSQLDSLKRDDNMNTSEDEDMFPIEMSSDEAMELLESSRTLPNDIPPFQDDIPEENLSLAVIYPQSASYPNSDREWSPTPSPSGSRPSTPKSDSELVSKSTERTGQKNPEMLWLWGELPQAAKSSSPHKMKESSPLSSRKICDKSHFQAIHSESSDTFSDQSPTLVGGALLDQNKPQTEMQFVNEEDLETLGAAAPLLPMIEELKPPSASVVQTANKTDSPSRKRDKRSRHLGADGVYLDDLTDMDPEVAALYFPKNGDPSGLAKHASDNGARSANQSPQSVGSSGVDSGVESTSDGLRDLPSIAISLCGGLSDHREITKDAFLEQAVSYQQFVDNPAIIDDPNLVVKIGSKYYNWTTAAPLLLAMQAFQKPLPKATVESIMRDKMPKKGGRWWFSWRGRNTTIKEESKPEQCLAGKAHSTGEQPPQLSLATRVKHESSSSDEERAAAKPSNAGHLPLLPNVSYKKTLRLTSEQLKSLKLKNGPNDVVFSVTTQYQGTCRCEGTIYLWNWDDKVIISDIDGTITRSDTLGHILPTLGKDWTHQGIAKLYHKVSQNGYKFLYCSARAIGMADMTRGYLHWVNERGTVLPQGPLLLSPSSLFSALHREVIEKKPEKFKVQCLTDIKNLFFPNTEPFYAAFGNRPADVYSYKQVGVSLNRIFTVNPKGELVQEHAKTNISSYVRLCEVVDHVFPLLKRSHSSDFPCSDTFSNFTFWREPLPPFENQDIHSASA
inactive: alvocidib -0.054 | Tubastatin A -0.05 | [1] -0.006 | defactinib 0.003 | [2] -0.1 | encorafenib 0.089 | [3] -0.064 | alisertib -0.028 | [4] 0.007 | gefitinib -0.04

MACO1 (UniProt Q8N5G2)
inactive: alvocidib -0.003 | Tubastatin A -0.003 | [1] -0.012 | defactinib 0.01 | [2] 0.119 | encorafenib -0.101 | [3] -0.016 | alisertib -0.024 | [4] -0.005 | gefitinib 0.04

LYRM4 (UniProt Q9HD34)
inactive: alvocidib 0.013 | Tubastatin A 0.068 | [1] -0.042 | defactinib 0 | [2] 0.036 | encorafenib -0.008 | [3] 0 | alisertib 0.007 | [4] 0 | gefitinib 0.008

MRPL10 isoform 2 (UniProt Q7Z7H8)
inactive: alvocidib 0.024 | Tubastatin A -0.013 | [1] -0.035 | defactinib 0.023 | [2] 0.074 | encorafenib 0.031 | [3] 0.183 | alisertib 0.028 | [4] -0.025 | gefitinib -0.019

MED12 isoform 2 (UniProt Q93074)
inactive: alvocidib -0.022 | Tubastatin A -0.161 | [1] -0.02 | defactinib 0.029 | [2] -0.041 | encorafenib 0.028 | [3] 0.06 | alisertib 0.016 | [4] -0.011 | gefitinib 0.027

MACROD1 (UniProt Q9BQ69)
inactive: alvocidib 0.12 | Tubastatin A -0.104 | [1] 0.012 | defactinib 0.039 | [2] 0.015 | encorafenib 0.029 | [3] -0.074 | alisertib -0.037 | [4] -0.001 | gefitinib 0.033

KLHL36 (UniProt Q8N4N3)
inactive: alvocidib 0.046 | Tubastatin A 0.04 | [1] -0.032 | defactinib 0.039 | [2] 0.017 | encorafenib 0.031 | [3] -0.078 | alisertib 0.032 | [4] -0.009 | gefitinib -0.074

MAP2K4 isoform 2 (UniProt P45985)
inactive: alvocidib 0.137 | Tubastatin A -0.08 | [1] 0.081 | defactinib 0.013 | [2] 0.061 | encorafenib 0.122 | [3] 0.087 | alisertib -0.069 | [4] -0.022 | gefitinib -0.032

LRRC40 (UniProt Q9H9A6)
Chain of UniProt Q9H9A6 (Q9H9A6 whole entry, looked up): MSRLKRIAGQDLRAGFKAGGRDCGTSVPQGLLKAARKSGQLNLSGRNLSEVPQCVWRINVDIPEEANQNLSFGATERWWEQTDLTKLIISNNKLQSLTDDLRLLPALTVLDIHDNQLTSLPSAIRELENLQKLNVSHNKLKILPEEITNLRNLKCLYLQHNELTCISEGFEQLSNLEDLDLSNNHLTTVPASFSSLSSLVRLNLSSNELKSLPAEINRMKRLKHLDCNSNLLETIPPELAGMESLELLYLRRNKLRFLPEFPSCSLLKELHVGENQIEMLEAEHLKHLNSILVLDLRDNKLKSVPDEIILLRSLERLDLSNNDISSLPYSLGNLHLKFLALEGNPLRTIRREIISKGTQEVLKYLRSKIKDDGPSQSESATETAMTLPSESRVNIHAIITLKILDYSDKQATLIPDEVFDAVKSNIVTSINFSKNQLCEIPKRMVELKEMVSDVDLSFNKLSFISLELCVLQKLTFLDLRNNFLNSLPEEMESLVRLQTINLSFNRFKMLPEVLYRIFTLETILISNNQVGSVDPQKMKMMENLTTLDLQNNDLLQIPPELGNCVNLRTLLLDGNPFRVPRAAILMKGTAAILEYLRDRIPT
inactive: alvocidib -0.009 | Tubastatin A -0.089 | [1] 0.019 | defactinib 0.013 | [2] -0.012 | encorafenib 0.021 | [3] -0.038 | alisertib 0.031 | [4] -0.008 | gefitinib 0.001

MAP2K3 isoform 3 (UniProt P46734)
inactive: alvocidib 0.05 | Tubastatin A -0.066 | [1] 0.139 | defactinib 0.017 | [2] -0.055 | encorafenib -0.011 | [3] 0.169 | alisertib 0 | [4] -0.171 | gefitinib -0.087

MAP2K2 (UniProt P36507)
Chain of UniProt P36507 (P36507 whole entry, looked up): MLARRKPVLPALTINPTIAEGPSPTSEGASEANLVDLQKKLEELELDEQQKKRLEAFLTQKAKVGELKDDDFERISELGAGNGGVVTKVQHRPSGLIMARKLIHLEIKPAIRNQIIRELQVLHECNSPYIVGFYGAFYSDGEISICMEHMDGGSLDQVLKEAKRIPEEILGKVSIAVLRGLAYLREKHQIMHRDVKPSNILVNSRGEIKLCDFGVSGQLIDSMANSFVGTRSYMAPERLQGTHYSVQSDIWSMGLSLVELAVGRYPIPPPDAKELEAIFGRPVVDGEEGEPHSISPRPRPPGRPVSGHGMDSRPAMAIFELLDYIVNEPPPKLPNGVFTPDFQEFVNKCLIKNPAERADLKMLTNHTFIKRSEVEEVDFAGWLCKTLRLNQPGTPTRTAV
inactive: alvocidib 0.022 | Tubastatin A -0.026 | [1] 0.198 | defactinib 0.036 | [2] 0.015 | encorafenib -0.046 | [3] -0.006 | alisertib -0.013 | [4] 0.009 | gefitinib -0.013

MAD2L2 (UniProt Q9UI95)
inactive: alvocidib -0.026 | Tubastatin A 0.051 | [1] 0.033 | defactinib 0.06 | [2] 0.064 | encorafenib -0.069 | [3] 0.022 | alisertib 0.04 | [4] 0.135 | gefitinib -0.006

MOCS1 isoform 8 (UniProt Q9NZB8)
active: gefitinib 0.395
inactive: alvocidib -0.108 | Tubastatin A -0.008 | [1] 0.002 | defactinib 0.113 | [2] -0.105 | encorafenib 0.039 | [3] -0.055 | alisertib -0.099 | [4] 0.003

MARK1 (UniProt Q9P0L2)
inactive: alvocidib -0.053 | Tubastatin A -0.087 | [1] -0.27 | defactinib -0.267 | [2] 0.072 | encorafenib 0.075 | [3] 0.226 | alisertib -0.007 | [4] -0.134 | gefitinib -0.004

KIF2A isoform 4 (UniProt O00139)
Chain of UniProt O00139 (O00139 whole entry, looked up): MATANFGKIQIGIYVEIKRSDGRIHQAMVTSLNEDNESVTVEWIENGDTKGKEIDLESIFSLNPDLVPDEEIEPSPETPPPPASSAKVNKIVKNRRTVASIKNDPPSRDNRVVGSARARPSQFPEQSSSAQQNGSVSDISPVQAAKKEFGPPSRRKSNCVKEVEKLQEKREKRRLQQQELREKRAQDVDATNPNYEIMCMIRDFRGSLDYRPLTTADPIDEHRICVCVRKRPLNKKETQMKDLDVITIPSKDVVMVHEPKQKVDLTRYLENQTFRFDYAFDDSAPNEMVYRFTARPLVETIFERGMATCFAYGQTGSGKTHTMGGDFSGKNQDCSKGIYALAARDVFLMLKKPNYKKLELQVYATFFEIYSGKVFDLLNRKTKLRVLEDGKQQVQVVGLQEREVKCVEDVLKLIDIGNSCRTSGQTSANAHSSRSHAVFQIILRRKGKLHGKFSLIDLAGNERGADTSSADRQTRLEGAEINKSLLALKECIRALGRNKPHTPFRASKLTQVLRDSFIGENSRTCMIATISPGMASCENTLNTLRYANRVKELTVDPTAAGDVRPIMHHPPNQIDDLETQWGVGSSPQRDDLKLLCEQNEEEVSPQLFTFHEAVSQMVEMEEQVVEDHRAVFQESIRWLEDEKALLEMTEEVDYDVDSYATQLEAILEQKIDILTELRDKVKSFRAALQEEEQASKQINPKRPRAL
inactive: alvocidib 0 | Tubastatin A -0.148 | [1] 0.005 | defactinib 0.01 | [2] -0.024 | encorafenib 0.012 | [3] 0.093 | alisertib 0.004 | [4] -0.014 | gefitinib 0.011

MICB, A0A140T979
active: [3] -0.506 | [4] 0.804
inactive: alvocidib 0.01 | Tubastatin A -0.005 | [1] -0.09 | defactinib 0.021 | [2] 0.084 | encorafenib -0.027 | alisertib -0.043 | gefitinib -0.012

METTL2A (UniProt Q96IZ6)
inactive: alvocidib 0.023 | Tubastatin A -0.079 | [1] 0.058 | defactinib 0.019 | [2] -0.028 | encorafenib -0.007 | [3] 0.055 | alisertib -0.057 | [4] 0.029 | gefitinib 0.04

KIF21A isoform 5 (UniProt Q7Z4S6)
Chain of UniProt Q7Z4S6 (Q7Z4S6 whole entry, looked up): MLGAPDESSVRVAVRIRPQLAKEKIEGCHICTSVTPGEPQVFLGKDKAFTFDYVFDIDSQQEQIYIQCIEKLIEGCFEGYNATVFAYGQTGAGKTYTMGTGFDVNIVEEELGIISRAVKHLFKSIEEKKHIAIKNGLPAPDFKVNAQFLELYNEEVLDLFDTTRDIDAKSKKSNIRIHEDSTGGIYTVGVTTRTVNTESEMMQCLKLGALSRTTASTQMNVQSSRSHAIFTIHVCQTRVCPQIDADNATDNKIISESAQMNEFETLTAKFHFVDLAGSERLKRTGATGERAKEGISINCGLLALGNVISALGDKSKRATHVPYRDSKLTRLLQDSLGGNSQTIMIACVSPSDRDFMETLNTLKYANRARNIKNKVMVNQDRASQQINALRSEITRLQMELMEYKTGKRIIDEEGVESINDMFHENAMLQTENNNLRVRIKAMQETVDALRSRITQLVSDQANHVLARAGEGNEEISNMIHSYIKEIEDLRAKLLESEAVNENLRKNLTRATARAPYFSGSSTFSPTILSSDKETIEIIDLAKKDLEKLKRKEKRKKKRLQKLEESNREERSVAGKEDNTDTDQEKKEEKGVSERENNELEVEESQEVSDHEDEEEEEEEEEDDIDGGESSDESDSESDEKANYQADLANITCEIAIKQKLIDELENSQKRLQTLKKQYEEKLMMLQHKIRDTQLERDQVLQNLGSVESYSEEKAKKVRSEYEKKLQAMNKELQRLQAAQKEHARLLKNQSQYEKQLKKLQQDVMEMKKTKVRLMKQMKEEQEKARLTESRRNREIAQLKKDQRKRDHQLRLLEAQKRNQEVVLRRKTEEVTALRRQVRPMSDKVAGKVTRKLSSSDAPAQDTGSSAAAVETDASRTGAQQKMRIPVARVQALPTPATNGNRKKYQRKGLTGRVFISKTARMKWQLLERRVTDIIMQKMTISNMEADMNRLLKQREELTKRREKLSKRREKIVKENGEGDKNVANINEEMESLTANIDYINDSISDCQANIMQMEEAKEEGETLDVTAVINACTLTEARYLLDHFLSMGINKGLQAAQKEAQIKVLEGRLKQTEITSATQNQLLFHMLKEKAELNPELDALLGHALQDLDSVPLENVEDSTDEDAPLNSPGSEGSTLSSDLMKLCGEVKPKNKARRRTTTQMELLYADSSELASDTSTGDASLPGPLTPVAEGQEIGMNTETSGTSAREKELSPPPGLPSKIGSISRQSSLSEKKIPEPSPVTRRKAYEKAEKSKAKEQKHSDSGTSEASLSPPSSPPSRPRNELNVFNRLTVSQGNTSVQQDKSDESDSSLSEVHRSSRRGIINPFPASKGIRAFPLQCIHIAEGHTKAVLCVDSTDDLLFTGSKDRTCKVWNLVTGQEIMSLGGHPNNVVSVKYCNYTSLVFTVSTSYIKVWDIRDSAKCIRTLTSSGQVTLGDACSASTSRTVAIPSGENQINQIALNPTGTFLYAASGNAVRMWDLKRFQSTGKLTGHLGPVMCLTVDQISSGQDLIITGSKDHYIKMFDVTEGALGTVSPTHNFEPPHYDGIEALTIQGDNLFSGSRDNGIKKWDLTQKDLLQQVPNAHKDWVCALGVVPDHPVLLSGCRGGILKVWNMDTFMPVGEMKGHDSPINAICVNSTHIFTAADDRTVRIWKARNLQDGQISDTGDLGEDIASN
inactive: alvocidib 0.106 | Tubastatin A -0.066 | [1] 0.022 | defactinib 0.007 | [2] 0.008 | encorafenib -0.016 | [3] 0.09 | alisertib -0.033 | [4] -0.002 | gefitinib -0.012

MAP4 (UniProt E7EVA0)
inactive: alvocidib -0.074 | Tubastatin A 0.1 | [1] 0 | defactinib 0.01 | [2] 0.037 | encorafenib -0.04 | [3] -0.117 | alisertib -0.028 | [4] 0.054 | gefitinib 0.098

MMS19 isoform 8 (UniProt Q96T76)
inactive: alvocidib 0.008 | Tubastatin A -0.144 | [1] 0 | defactinib -0.027 | [2] 0.007 | encorafenib 0.014 | [3] 0.128 | alisertib 0.002 | [4] 0.001 | gefitinib -0.022

MRPL15 (UniProt Q9P015)
inactive: alvocidib -0.122 | Tubastatin A 0.022 | [1] -0.014 | defactinib -0.011 | [2] 0.088 | encorafenib 0.053 | [3] -0.013 | alisertib 0.006 | [4] -0.014 | gefitinib -0.027

MICU2 (UniProt Q8IYU8)
inactive: alvocidib 0.03 | Tubastatin A -0.039 | [1] 0.01 | defactinib 0.003 | [2] 0.009 | encorafenib 0.015 | [3] -0.091 | alisertib 0.039 | [4] -0.128 | gefitinib -0.054

MCMBP (UniProt Q9BTE3)
inactive: alvocidib 0.035 | Tubastatin A -0.078 | [1] 0.029 | defactinib 0.041 | [2] -0.003 | encorafenib -0.001 | [3] 0.074 | alisertib 0.005 | [4] 0 | gefitinib 0.011

MORF4L1 isoform 2 (UniProt Q9UBU8)
active: [2] 0.247
inactive: alvocidib -0.01 | Tubastatin A 0.001 | [1] -0.001 | defactinib -0.005 | encorafenib -0.023 | [3] -0.021 | alisertib 0.045 | [4] 0.044 | gefitinib 0.008

LRIF1 (UniProt Q5T3J3)
Chain of UniProt Q5T3J3 (Q5T3J3 whole entry, looked up): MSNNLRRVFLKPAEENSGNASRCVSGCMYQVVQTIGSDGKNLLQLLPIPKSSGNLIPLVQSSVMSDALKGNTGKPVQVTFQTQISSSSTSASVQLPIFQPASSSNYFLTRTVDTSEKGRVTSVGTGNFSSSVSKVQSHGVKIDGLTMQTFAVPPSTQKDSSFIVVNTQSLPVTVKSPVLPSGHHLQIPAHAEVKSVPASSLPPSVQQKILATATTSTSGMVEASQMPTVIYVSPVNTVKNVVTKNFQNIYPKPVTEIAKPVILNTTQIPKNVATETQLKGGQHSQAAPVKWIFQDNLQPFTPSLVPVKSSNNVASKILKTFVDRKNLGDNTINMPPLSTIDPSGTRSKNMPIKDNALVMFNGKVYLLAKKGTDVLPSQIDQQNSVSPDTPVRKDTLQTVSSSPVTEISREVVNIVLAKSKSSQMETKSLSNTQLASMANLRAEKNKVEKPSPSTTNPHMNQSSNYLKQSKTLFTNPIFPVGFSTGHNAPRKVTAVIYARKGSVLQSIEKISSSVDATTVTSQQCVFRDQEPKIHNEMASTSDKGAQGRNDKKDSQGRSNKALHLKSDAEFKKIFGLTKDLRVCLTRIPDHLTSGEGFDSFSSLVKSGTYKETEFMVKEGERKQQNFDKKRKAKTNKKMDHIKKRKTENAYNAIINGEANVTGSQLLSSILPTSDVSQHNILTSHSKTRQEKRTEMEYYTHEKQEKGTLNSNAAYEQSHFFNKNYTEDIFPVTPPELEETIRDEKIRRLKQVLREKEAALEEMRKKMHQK
inactive: alvocidib -0.018 | Tubastatin A 0.075 | [1] -0.035 | defactinib 0.002 | [2] 0.126 | encorafenib 0.049 | [3] 0.052 | alisertib -0.03 | [4] 0.234 | gefitinib -0.039

LAGE3 (UniProt Q14657)
inactive: alvocidib -0.013 | Tubastatin A 0.004 | [1] -0.001 | defactinib -0.194 | [2] -0.035 | encorafenib 0.047 | [3] -0.076 | alisertib 0.224 | [4] -0.042 | gefitinib 0.107

MED13L (UniProt Q71F56)
inactive: alvocidib 0.042 | Tubastatin A -0.069 | [1] 0.016 | defactinib -0.011 | [2] -0.004 | encorafenib 0.02 | [3] 0.021 | alisertib -0.084 | [4] -0.005 | gefitinib 0.01

KLC2 (UniProt Q9H0B6)
inactive: alvocidib -0.034 | Tubastatin A -0.072 | [1] 0.004 | defactinib -0.048 | [2] -0.006 | encorafenib 0.01 | [3] 0.043 | alisertib -0.038 | [4] 0.001 | gefitinib -0.098

MAPK3 (UniProt P27361)
active: [1] 0.29
inactive: alvocidib 0.018 | Tubastatin A 0.037 | defactinib 0.061 | [2] 0.079 | encorafenib -0.035 | [3] 0.05 | alisertib -0.028 | [4] 0.052 | gefitinib -0.018

MAST4 (UniProt O15021)
inactive: alvocidib 0.042 | Tubastatin A -0.11 | [1] 0.394 | defactinib 0.282 | [2] -0.173 | encorafenib -0.036 | [3] 0.006 | alisertib -0.043 | [4] 0.032 | gefitinib -0.066
